In experiment [1] the target is Bile acid receptor (Homo sapiens) (UniProt Q96RI1). The experiment is described as follows: qHTS assay for small molecule antagonists of farnesoid X receptor signaling (AID 588526). Also: potency is read from the fitted curve at half-maximal effect. The procedure, abridged: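 Concentration-response titrations were fitted to the Hill equation for half-maximal inhibition and maximal response, with data normalised to 50 uM chenodeoxycholic acid and DMSO control wells. Cells: FXR-UAS-bla HEK293T, dialyzed FBS.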
Sequence of Bile acid receptor (Homo sapiens) (Q96RI1 whole entry, looked up): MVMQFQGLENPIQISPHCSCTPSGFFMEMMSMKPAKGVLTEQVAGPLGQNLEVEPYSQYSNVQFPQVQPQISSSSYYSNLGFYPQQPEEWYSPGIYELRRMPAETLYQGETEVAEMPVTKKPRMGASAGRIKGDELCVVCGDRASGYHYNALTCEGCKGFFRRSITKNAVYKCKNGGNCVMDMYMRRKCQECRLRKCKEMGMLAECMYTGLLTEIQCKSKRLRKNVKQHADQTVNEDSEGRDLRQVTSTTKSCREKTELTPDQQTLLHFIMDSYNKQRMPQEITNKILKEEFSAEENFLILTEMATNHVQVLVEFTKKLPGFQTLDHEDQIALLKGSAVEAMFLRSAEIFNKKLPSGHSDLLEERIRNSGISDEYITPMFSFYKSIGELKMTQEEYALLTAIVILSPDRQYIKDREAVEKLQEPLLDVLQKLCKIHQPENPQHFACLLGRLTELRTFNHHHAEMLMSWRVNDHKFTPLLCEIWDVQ
(Quantitative high-throughput screening tests each substance at several concentrations.)

Experiment [2] shares this target. Nature of the experiment: qHTS assay for small molecule agonists of farnesoid X receptor signaling (AID 588527).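 Also: series mostly up to about 77 µM; 0% = vehicle basal and 100% = reference agonist.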 Particulars: HEK293T FXR-UAS-bla, beta-lactamase ratio, 16 h; activation: stronger effect = higher value. The procedure, abridged: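 FXR-UAS-bla HEK293T cells (10% dialyzed FBS) preincubated 5-7 h at 37 C, then compounds at up to 92 uM for 16 h at 37 C. CCF4 beta-lactamase read-out after 2 h RT. Normalized to chenodeoxycholic acid (100 uM) and DMSO; Hill fit gave EC50 and efficacy.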

Experiment [3] can be described thus: qHTS assay for small molecule activators of the nuclear factor-kappa B (NF-kB) signaling pathway (AID 651749; active = well fitted activation curve with a large enough effect in the signal ratio; the % refers to the signal ratio; also: series mostly up to about 77 µM; % of control where 0% means no effect). Particulars: NF-kB-bla ME-180 cells, beta-lactamase FRET ratio, 16 h; activation: stronger effect = higher value. The procedure, abridged:
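ME-180 cells stably carrying a beta-lactamase reporter under an NF-kB response element were exposed to compound or DMSO vehicle for 16 hr at 37C, 5% CO2. Pathway activation was read by FRET, since reporter expression disrupts FRET.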

In experiment [4] the target is Androgen receptor (Homo sapiens) (UniProt P10275). The experiment is described as follows: qHTS assay for small molecule agonists of androgen receptor signaling (AID 588515; active = well fitted curve in the direction sought with a large enough effect in the signal ratio, with a control signal flat; the % refers to the signal ratio; also: % is scaled to controls: 0 for no effect and ±100 for the full control effect). To be noted: AR-UAS-bla HEK293, beta-lactamase ratio, agonist 16 h; stronger effect = higher value. The procedure, abridged:
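EC50 and efficacy came from Hill fits of titrations (up to 92 uM) normalized to 30 nM R1881 as 100% and DMSO as 0%. Compound exposure was 16 h at 37 C on AR-UAS-bla HEK293 cells, with a 405/460/530 nm CCF4 fluorescence read.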

For experiment [5] the target is unchanged. The experiment is described as follows: qHTS assay for small molecule antagonists of androgen receptor signaling (AID 588516; active = well fitted curve in the direction sought with a large enough effect in the signal ratio, with a control signal flat, not every such curve was filed as active; the % refers to the signal ratio; also: % is scaled to controls: 0 for no effect and ±100 for the full control effect). An outline of the steps: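 HEK293 AR-UAS-bla cells, 10% dialyzed FBS medium; cpd titration + R1881 10 nM final, 16 h 37 C; CCF4 2 h RT; FRET ratio; IC50/efficacy via Hill fit.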
The target of experiment [6] is Peroxisome proliferator-activated receptor gamma (Homo sapiens) (UniProt P37231). The experiment is described as follows: qHTS assay for small molecule antagonists of peroxisome proliferator-activated receptor gamma signaling (AID 588537; active = well fitted inhibition curve with a large enough effect in the signal ratio, with a control signal flat, not every such curve was filed as active; the % refers to the signal ratio;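 also: reporter cells co-stimulated with 50 nM rosiglitazone agonist during compound treatment; % of control where 0% means no effect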). The procedure, abridged:
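PPAR-gamma-UAS-bla HEK293 cells (3000/well, 1% charcoal/dextran-stripped FBS) were preincubated 6-6.5 h at 37 C, given titrated compounds, then stimulated with 50 nM rosiglitazone for 16 h. Beta-lactamase activity was read with CCF4 dye; IC50 came from Hill fits.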

Experiment [7] can be described thus: qHTS assay for small molecule agonists of retinoid X receptor alpha signaling (AID 588544). Particulars: HEK293T RXRa-UAS-bla, beta-lactamase reporter, 18 h; 530 nm emission.
The nature of experiment [8]: qHTS assay for small molecule activators of the human pregnane X receptor (PXR) signaling pathway (AID 720659; call rule not given here; also: 0% is about no effect).
The target of experiment [9] is Vitamin D3 receptor (Homo sapiens) (UniProt P11473). Nature of the experiment: qHTS assay for small molecule agonists of vitamin D receptor signaling (AID 588543).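 Also: 0% = DMSO basal and 100% = reference agonist control.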 An outline of the steps: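 β-lactamase reporter, VDR-UAS-bla HEK293T, agonist mode. Cells plated 5 h at 37 °C, compound titration 16 h at 37 °C, CCF4 dye 2 h RT, ratio 460/530 nm. Hill fit → EC50, efficacy vs 50 nM 1α,25-(OH)2D3.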
Sequence of Vitamin D3 receptor (Homo sapiens) (P11473 whole entry, looked up): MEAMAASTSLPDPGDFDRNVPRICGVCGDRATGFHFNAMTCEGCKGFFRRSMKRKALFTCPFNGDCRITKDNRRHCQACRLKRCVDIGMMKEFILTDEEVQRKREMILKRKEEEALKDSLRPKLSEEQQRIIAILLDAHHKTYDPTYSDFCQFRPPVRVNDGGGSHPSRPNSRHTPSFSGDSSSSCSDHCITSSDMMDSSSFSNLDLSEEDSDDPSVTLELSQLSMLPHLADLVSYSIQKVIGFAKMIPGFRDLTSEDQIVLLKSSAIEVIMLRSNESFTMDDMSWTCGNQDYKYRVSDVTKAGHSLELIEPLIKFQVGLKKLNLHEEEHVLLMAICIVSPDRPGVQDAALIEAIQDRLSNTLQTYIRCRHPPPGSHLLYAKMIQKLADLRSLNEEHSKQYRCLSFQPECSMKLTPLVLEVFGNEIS

Experiment [10] shares this target. Nature of the experiment: qHTS assay for small molecule antagonists of vitamin D receptor signaling (AID 588541).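 Also: receptor activated by calcitriol during compound treatment; series mostly up to about 77 µM; % is scaled to controls: 0 for no effect and ±100 for the full control effect.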 The procedure, abridged: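 VDR-UAS-bla HEK293T cells (2000/well, 2% charcoal-stripped FBS) were treated with titrated compounds plus 1-alpha,25-dihydroxyvitamin D3 (50 nM or 3 nM final) for 16 h at 37 C. CCF4 beta-lactamase fluorescence was read; Hill fits gave IC50.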

Experiment [11] in a line: qHTS assay for small molecule agonists of the antioxidant response element (ARE) signaling pathway (AID 651741; active = well fitted activation curve with a large enough effect in the signal ratio; the % refers to the signal ratio; also: potency is read from the fitted curve at half-maximal effect; as to activation: % of control where 0% means no effect). The procedure, abridged:
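ARE-bla HepG2 cells (beta-lactamase reporter under ARE control) were plated at 2,000 cells/well, preincubated 5 h at 37 C/5% CO2, then treated with DMSO-dissolved compounds for 16 h at 37 C; LiveBLAzer B/G FRET substrate added, fluorescence read after 2 h at room temperature.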

Where “and” joins values, the source holds several entries; their conditions need not be identical. Identical values can stand only once. Inconclusive results are not listed. Calls of active or inactive are those of the source. Unless noted, calls follow the shape of the full dose curve.

Sequence of Androgen receptor (Homo sapiens) (P10275 whole entry, looked up): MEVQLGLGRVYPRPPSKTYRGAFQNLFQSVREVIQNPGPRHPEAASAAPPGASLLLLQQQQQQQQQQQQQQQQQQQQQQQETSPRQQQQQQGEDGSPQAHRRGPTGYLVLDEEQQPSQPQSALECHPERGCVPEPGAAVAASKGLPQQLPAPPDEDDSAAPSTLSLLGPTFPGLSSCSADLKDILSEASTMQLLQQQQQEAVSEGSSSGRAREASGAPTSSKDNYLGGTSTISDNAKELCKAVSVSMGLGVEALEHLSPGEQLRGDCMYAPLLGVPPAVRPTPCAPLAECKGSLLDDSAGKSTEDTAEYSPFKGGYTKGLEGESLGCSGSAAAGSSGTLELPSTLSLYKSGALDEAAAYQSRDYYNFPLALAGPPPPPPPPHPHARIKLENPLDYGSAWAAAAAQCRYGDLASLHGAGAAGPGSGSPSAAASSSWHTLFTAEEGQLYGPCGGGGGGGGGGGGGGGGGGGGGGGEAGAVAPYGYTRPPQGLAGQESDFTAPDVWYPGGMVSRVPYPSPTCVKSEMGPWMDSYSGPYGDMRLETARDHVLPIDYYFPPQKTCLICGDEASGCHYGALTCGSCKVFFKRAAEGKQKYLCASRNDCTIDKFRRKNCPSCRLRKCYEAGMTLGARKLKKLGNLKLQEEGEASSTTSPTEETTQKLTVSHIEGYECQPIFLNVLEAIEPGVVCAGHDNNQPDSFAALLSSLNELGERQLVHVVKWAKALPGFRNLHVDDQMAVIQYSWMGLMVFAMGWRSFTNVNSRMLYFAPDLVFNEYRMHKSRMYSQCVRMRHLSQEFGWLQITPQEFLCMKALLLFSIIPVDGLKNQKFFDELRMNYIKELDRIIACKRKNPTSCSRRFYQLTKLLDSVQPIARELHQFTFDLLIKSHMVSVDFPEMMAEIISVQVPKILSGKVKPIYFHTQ
Sequence of Peroxisome proliferator-activated receptor gamma (Homo sapiens) (P37231 whole entry, looked up): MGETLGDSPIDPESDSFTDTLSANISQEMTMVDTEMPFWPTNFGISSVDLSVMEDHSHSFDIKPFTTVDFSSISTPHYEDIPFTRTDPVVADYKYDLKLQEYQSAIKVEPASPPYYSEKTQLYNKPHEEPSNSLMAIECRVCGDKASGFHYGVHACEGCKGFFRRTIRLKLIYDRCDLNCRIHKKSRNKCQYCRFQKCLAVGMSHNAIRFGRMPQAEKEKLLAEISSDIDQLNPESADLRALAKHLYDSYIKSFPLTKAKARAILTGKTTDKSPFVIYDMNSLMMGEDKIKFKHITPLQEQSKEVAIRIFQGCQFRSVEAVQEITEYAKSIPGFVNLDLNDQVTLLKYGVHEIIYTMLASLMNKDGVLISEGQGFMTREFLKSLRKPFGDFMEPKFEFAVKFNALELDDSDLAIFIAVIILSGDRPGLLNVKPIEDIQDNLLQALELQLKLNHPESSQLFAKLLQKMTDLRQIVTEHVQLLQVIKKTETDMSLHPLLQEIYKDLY

Take `CCC(C)(NC(=O)c1cc(Cl)c(C)c(Cl)c1)C(=O)CCl` (stereo unspecified): in [1], the Potency entry was “inactive”. The activation in [2] was -3.52% (inactive); in experiment [3], -0.168% (inactive).
Consider `Cc1[nH]c(=O)n(C(C)(C)C)c(=O)c1Cl`, for which the activation in experiment [4] is 0.796% (inactive). Further, the Potency result in [5], in experiment [1] and in experiment [6] was “inactive” in each case. Moreover, the max response in [7] is -0.982%. Also, the outcome in experiment [8] was inactive.
Regarding `C#CCN1C(=O)COc2cc(F)c(N3C(=O)C4=C(CCCC4)C3=O)cc21`, in experiment [4], the activation is 8.69% (inactive). Besides, in [5], the Potency entry was “inactive”. Besides, the outcome in [9] and in [8] was inactive. Besides, in experiment [7], the max response was -8.78%.
As for `CCNc1nc(Cl)nc(NC(C)(C)C)n1`, the activation in [4] was -15.6% (inactive); in experiment [2], 0.616% (inactive); in [3], -1.02% (inactive). Moreover, the Potency result in experiment [5], in experiment [1], in [6], in [10] and in experiment [11] was “inactive” each time. Besides, in experiment [9], the result was inactive.
As to `Nc1c(Cl)c(F)nc(OCC(=O)O)c1Cl`, the activation is 0.917% (inactive) in experiment [4] and 0.422% (inactive) in experiment [3]. For the same compound, the Potency entry in [5], in experiment [6] and in [10] was “inactive” throughout. For the same compound, the compound was called inactive in experiment [9] and in experiment [8]. Besides, the max response in [7] stood at 5.84%.
As for `CC1(C)CC/C(=C\c2ccc(Cl)cc2)C1(O)Cn1cncn1` (stereo unspecified), the activation in [4] is -0.862% (inactive). The Potency entry in experiment [5], in experiment [6] and in [10] was “inactive” each time. Besides, in experiment [9], the compound was called inactive.
For `O=[N+]([O-])c1ccc(Cl)c([N+](=O)[O-])c1`, the activation in [4] is -0.974% (inactive); in [2], 16.6% (inactive). Moreover, the Potency in [1] was 35.5 µM (active). In experiment [6], the Potency result was “inactive”.
On to `CCOP(=O)(OCC)SCS(=O)(=O)C(C)(C)C`, for which the activation was 11.8% (inactive) in [4], -5.69% (inactive) in experiment [2] and -0.0868% (inactive) in [3]. For the same compound, the Potency result in [1], in experiment [6] and in experiment [10] was “inactive” in each case. The outcome in [9] and in experiment [8] was inactive. Moreover, the max response in [7] stood at 4.6%.
`COP(=O)(OC)OC(Br)C(Cl)(Cl)Br` (stereo unspecified): the activation in experiment [4] was 4.22% (inactive). The Potency result in [1] and in [6] was “inactive” in each case. Further, in experiment [11], the Potency is 24.3 µM (active).
Consider `COc1ccc(-c2ccccc2)cc1NNC(=O)OC(C)C`, for which the activation in [4] was -16.7% (inactive); in experiment [2], 1.06% (inactive); in experiment [3], -0.684% (inactive). For the same compound, the Potency result in experiment [5], in experiment [1], in experiment [6] and in experiment [10] was “inactive” each time. In addition, the compound was classed as inactive in experiment [9] and in experiment [8]. For the same compound, the Potency in experiment [11] is 54.5 µM (active).
For `O=C(O)C(F)(F)C(F)(F)C(F)(F)C(F)(F)C(F)(F)C(F)(F)C(F)(F)C(F)(F)F`, the Potency entry in experiment [1], in [6] and in experiment [10] was “inactive” throughout. In addition, the activation in experiment [2] is 3.01% (inactive) and 1.7% (inactive). Moreover, the compound was called inactive in experiment [9] and in [8]. The max response in [7] is 1.6% and -25.9%.
Take `CCOP(=O)(OCC)OC(Cl)C(Cl)(Cl)Cl` (stereo unspecified): the activation in experiment [4] was -3.01% (inactive); in experiment [2] it was 4.93% (inactive); in [3], 1.4% (inactive). Also, in experiment [1], the Potency entry is “inactive”. Besides, the max response in experiment [7] was -5.65%. In addition, the result in experiment [8] was inactive.

(Values after PubChem BioAssay (NCATS).)
